Over roughly 68,000 sequences, “fluorescence intensity (a.u.)” has its median near 9,100; the highest 2% begin near 16,000. The list comes from a sample in which the highest values are over-represented; it also holds similar and randomly drawn sequences.

Sequence of OsWRKY34 (Q0JBA9 entry or part of it): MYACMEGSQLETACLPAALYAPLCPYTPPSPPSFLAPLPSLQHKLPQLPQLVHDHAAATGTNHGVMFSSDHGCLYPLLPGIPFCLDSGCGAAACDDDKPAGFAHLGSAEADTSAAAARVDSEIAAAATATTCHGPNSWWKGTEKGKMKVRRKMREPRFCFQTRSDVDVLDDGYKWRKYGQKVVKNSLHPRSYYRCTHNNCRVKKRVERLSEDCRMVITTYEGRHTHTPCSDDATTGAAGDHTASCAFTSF

The assay concerns the target OsWRKY34 (Oryza sativa, UniProt Q0JBA9 1-250). Nature of the assay: protein-binding microarray (RPBM); PBS, 2% BSA, 51.3 ng/ul salmon testes DNA, 50 uM zinc acetate, 200 nM TF, 25 C, 1 h; high values mean tight binding. To be noted: protein: recombinant; tags: N-terminal polyhistidine and DsRed monomer fusion (pET32a); label: CyDye5-dUTP incorporated in the synthesized complementary strand; 3' TTTTT single-stranded linker to array surface; dsDNA, one strand shown. In a few lines: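 Polyhistidine-tagged DsRed fusions of transcription factors, joined at the N-terminus, were expressed in E. coli BL21-CodonPlus and isolated on Ni–NTA. They were incubated at 200 nM for 1 h at 25 °C on a custom Agilent array, double-stranded and BSA-blocked, in PBS with 2% BSA, salmon testes DNA and 50 µM zinc acetate. The binding signal is per-feature fluorescence intensity (arbitrary units) read on an Axon 4000B scanner after washing.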
On to “CCACACTCCTCGCTCGCCTGCCTCTCTGTTCTTAATTAGCCGGAGTCACCTAGTGCAG”, for which the binding signal was 8750 fluorescence intensity (a.u.).
Then “TTTGTGTTGTCTAGACATTTTTTTCTATTTTTCACCTATTCGGAGTCACCTAGTGCAG”, with 9190 fluorescence intensity (a.u.); and “GAGGGGAGGGAGAGGTCGGAGATGGTTACCGGTGGGGAAGCGGAGTCACCTAGTGCAG”, with 12300 fluorescence intensity (a.u.); and “CTCTCTCTCTCTCTGCAGCTAGGCCATATGCATCTCTCCTCGGAGTCACCTAGTGCAG”, with 9070 fluorescence intensity (a.u.).
Take “ACCTGGCTGTGCATGTACTACCCCAATGCATTTCTCTCTCCGGAGTCACCTAGTGCAG”: the binding signal was 8250 fluorescence intensity (a.u.).
Turning to “AATCTCCATCTTCTTGCTCGTACAACGTAAATACTCGTCTCGGAGTCACCTAGTGCAG”, the binding signal is 8830 fluorescence intensity (a.u.).
With “ATCCTGGACTATGGCTTTCTCTCGTAGCACGATTTTTCTTCGGAGTCACCTAGTGCAG”, the binding signal is 10600 fluorescence intensity (a.u.).
Turning to “AAAAAGTCAACGGCGTCAAACATATTGAAACGGAGGGAGTCGGAGTCACCTAGTGCAG”, the binding signal is 8240 fluorescence intensity (a.u.).
As to “AATTTTTTTTTGCTTACAAAGGGTGAAACTTTCTCTCTCTCGGAGTCACCTAGTGCAG”, the binding signal was 8500 fluorescence intensity (a.u.).
On to “GCACCTCTTTCCTATCACGCGTCACCTTGCTCCATTGTCGCGGAGTCACCTAGTGCAG”, for which the binding signal is 19000 fluorescence intensity (a.u.).
For the sequence “GGTGGGTGTTTTAATGTGACATGATATTTGTGGTTGGGTTCGGAGTCACCTAGTGCAG”, the binding signal is 21700 fluorescence intensity (a.u.).
In the case of “CCGCTCCGTTTTGTGTCGTTTTGTGTATTTTCTCCACTCACGGAGTCACCTAGTGCAG”, the binding signal is 17400 fluorescence intensity (a.u.).
Then “TGCTCCGACCACTGCCCACCCCGCTCCACCGGCTAGAGAGCGGAGTCACCTAGTGCAG”, with 9120 fluorescence intensity (a.u.); and “GTAGGGGCGGGAGGGGAGGCGTGGTGGCGCCGGGCCGGCGCGGAGTCACCTAGTGCAG”, with 14900 fluorescence intensity (a.u.).
As for “GGCTTTAATTGATCACTATGAATACTTGGCTTGTTGTCATCGGAGTCACCTAGTGCAG”, the binding signal is 9040 fluorescence intensity (a.u.).
Turning to “AACCCACCTGCACGCACCGTCCTTACCTCTGTTCGATTGACGGAGTCACCTAGTGCAG”, the binding signal is 16800 fluorescence intensity (a.u.).
In the case of “TCACCCTTCACCTGCATGATCCTCTCTTTTTCAATCCCTCCGGAGTCACCTAGTGCAG”, the binding signal was 9340 fluorescence intensity (a.u.).
As to “ACCCACCCACCCACCCGGTCTGTCTCCTAACCCCGGTCGCCGGAGTCACCTAGTGCAG”, the binding signal is 12600 fluorescence intensity (a.u.).
In the case of “ATCAACCAGTAATCAATTGACCAAGCGGTTCTTGCGCCTACGGAGTCACCTAGTGCAG”, the binding signal is 9780 fluorescence intensity (a.u.).
With “AAACTGGGCCATATCGGTTGGTTTTTGCTCTCTACGTCTCCGGAGTCACCTAGTGCAG”, the binding signal was 9280 fluorescence intensity (a.u.).
Consider “ATATATATATATATATATATATATATATATATGCAGCATGCGGAGTCACCTAGTGCAG”, for which the binding signal is 13100 fluorescence intensity (a.u.).
Regarding “AAATACAACTTTGACTTTTTGTTTCTTTAAAAATATTTATCGGAGTCACCTAGTGCAG”, the binding signal is 9920 fluorescence intensity (a.u.).
Take “CACGCACCGCCCATGCGTCCTTATCCACCCACCTCTCCACCGGAGTCACCTAGTGCAG”: the binding signal was 8240 fluorescence intensity (a.u.).
Take “GTTTCCTTCGTTTCAGATTACTCATTATTTTAGCTTTTTTCGGAGTCACCTAGTGCAG”: the binding signal was 13800 fluorescence intensity (a.u.).
Regarding “GCTTTTTTTTTTTCTTTCTTTCTTTTTCCCCTTCGGCTTCCGGAGTCACCTAGTGCAG”, the binding signal is 12500 fluorescence intensity (a.u.).
With “CCACCCTTTTTCTCTGCTTCCAGTGTACGTTTTCGAATAACGGAGTCACCTAGTGCAG”, the binding signal is 9880 fluorescence intensity (a.u.).
Take “TTTTCAATTTTCTGGTTGAGTAGGGGTTCGGAATTTTCTTCGGAGTCACCTAGTGCAG”: the binding signal was 10600 fluorescence intensity (a.u.).
For the sequence “TCCCTAAATATTTGACGCCATTGACTTTTTTAAACATGTTCGGAGTCACCTAGTGCAG”, the binding signal was 11200 fluorescence intensity (a.u.).
Then “GCGCGGCGGCGGTGGGGTGGTAGTGGTGGTGGGTGGAATGCGGAGTCACCTAGTGCAG”, with 13500 fluorescence intensity (a.u.).
Then “GTACGACAGTAGTTGTTTTTCTCGCTTTTGATTTTGAGTCCGGAGTCACCTAGTGCAG”, with 8560 fluorescence intensity (a.u.).
Regarding “CACTGCCACTCGCCACCCAGCTCCGTCCTATGCCTCCGCGCGGAGTCACCTAGTGCAG”, the binding signal was 12400 fluorescence intensity (a.u.).
Turning to “TTTTTCTCCCCAGATTGCTGTGCACGGATTTGCCGTAAGACGGAGTCACCTAGTGCAG”, the binding signal was 8360 fluorescence intensity (a.u.).
In the case of “CTATTTTGGCCACTCGGGAGATGGTGTTGTTTCTGAATTTCGGAGTCACCTAGTGCAG”, the binding signal is 8180 fluorescence intensity (a.u.).
For the sequence “ATGTTTGACTTTTTTTTAAAAAATTTATATTTTTTTAAATCGGAGTCACCTAGTGCAG”, the binding signal is 8390 fluorescence intensity (a.u.).
Regarding “GTGGGTGGGTTTGGAGTTTGGACTGTTTAGGGCCTTTTGACGGAGTCACCTAGTGCAG”, the binding signal was 23300 fluorescence intensity (a.u.).
Then “TTAGATGTGGCCAGTTTTGATTTCTAGCTTATAGGATCGTCGGAGTCACCTAGTGCAG”, with 9000 fluorescence intensity (a.u.).
Then “TCACCTGATCAAGTACGCGTTTTTGGCCCTCAAAAGTATTCGGAGTCACCTAGTGCAG”, with 8120 fluorescence intensity (a.u.).
For the sequence “AATCTGTGGCGATAACCTGTATGCTCACACACTTGCCTCTCGGAGTCACCTAGTGCAG”, the binding signal was 8610 fluorescence intensity (a.u.).
As for “GGTTGCGTTGTTGCGGGCGTTGTTGCGGGCGGGCGGTCAGCGGAGTCACCTAGTGCAG”, the binding signal was 16600 fluorescence intensity (a.u.).
In the case of “GGCGGCGGCGGGGTGGCCTTGGCCGGGTGCCTTGGTGGATCGGAGTCACCTAGTGCAG”, the binding signal is 10300 fluorescence intensity (a.u.).
Then “TATTTTCCTACCATTTGATTTATTGTTAAATATACTTTTTCGGAGTCACCTAGTGCAG”, with 10200 fluorescence intensity (a.u.); and “TAGTCAAACGTTGAAAAAAAAAGTCAACGGCGTCACACATCGGAGTCACCTAGTGCAG”, with 20900 fluorescence intensity (a.u.); and “CAAATTACTTCCTTTTCAAAATCTAGGATACCGTTGACTTCGGAGTCACCTAGTGCAG”, with 9460 fluorescence intensity (a.u.).
As to “GCGGCTGGGGTTGCGGTGCAATCTGGGGCGGGGATGCGAACGGAGTCACCTAGTGCAG”, the binding signal is 17100 fluorescence intensity (a.u.).
“CCATTCCGCCCACTAGCTTTCTCTCTCTATTTTCTTTTTCCGGAGTCACCTAGTGCAG”: the binding signal was 16800 fluorescence intensity (a.u.).
With “TCCTCTCTGTCTTCTGTCTTCTCTTCTTCTTCCTCACCAACGGAGTCACCTAGTGCAG”, the binding signal is 11600 fluorescence intensity (a.u.).
On to “ACCGGTGGCTTTGTTTGGTTCCACGGTCTTCAGGTTGGGACGGAGTCACCTAGTGCAG”, for which the binding signal was 8130 fluorescence intensity (a.u.).
Then “TTTACATATCTATCTTTTTTTTTTGTTTTTTCTCGCTTTTCGGAGTCACCTAGTGCAG”, with 8460 fluorescence intensity (a.u.); and “GTTTGACTTTTTTACTAGTCAAACTTATTTAAGTTTGACCCGGAGTCACCTAGTGCAG”, with 17500 fluorescence intensity (a.u.); and “TTCAAAATATTTGACACCGTTGACTTTTTAGTACGTGTTTCGGAGTCACCTAGTGCAG”, with 18200 fluorescence intensity (a.u.).
Regarding “ATACAACTTCGTCTGGCGCCCTCAATCGATCTCGCTCTATCGGAGTCACCTAGTGCAG”, the binding signal was 9870 fluorescence intensity (a.u.).
On to “GGTTGGGGCGTGGGCGGCTGGGCGCGTGGGTTGCCCGCGACGGAGTCACCTAGTGCAG”, for which the binding signal was 15600 fluorescence intensity (a.u.).
On to “TTATATTTTGGGACGGAGTATTACTTTGAATCCCTTTTCCCGGAGTCACCTAGTGCAG”, for which the binding signal is 8280 fluorescence intensity (a.u.).
Turning to “TTCCTTTTGTGTTGTTTCCCTTTCAGTTTCATCTTTTGCTCGGAGTCACCTAGTGCAG”, the binding signal was 8110 fluorescence intensity (a.u.).

The values are drawn from PMC7819943, “Rice protein-binding microarrays: a tool to detect cis-acting elements near promoter regions in rice”.
